Source: ChEMBL document CHEMBL3988442, “University of Dundee, Small-Polar-MMV Screening Library” (2021)
For some assays here: Potency and affinity values are given separately.

Tests used:
Design in all cases: scale not given: direction of the effect not stated beside the values
[1] = molecular target: Protein translocase subunit SecA (Escherichia coli (strain K12)) (UniProt P10408); test: Assay to Identify E. coli SecA ATPase Inhibitors; format: functional; settings: 30 µM
[2] = molecular target: T1, Ubiquitin-activating enzyme e1, putative (Leishmania donovani (strain BPK282A1)) (UniProt E9BSI1); test: Leishmania donovani Ubiquitin Activating Enzyme (LdE1); format: functional; settings: 30 µM
T1 sequence (whole entry): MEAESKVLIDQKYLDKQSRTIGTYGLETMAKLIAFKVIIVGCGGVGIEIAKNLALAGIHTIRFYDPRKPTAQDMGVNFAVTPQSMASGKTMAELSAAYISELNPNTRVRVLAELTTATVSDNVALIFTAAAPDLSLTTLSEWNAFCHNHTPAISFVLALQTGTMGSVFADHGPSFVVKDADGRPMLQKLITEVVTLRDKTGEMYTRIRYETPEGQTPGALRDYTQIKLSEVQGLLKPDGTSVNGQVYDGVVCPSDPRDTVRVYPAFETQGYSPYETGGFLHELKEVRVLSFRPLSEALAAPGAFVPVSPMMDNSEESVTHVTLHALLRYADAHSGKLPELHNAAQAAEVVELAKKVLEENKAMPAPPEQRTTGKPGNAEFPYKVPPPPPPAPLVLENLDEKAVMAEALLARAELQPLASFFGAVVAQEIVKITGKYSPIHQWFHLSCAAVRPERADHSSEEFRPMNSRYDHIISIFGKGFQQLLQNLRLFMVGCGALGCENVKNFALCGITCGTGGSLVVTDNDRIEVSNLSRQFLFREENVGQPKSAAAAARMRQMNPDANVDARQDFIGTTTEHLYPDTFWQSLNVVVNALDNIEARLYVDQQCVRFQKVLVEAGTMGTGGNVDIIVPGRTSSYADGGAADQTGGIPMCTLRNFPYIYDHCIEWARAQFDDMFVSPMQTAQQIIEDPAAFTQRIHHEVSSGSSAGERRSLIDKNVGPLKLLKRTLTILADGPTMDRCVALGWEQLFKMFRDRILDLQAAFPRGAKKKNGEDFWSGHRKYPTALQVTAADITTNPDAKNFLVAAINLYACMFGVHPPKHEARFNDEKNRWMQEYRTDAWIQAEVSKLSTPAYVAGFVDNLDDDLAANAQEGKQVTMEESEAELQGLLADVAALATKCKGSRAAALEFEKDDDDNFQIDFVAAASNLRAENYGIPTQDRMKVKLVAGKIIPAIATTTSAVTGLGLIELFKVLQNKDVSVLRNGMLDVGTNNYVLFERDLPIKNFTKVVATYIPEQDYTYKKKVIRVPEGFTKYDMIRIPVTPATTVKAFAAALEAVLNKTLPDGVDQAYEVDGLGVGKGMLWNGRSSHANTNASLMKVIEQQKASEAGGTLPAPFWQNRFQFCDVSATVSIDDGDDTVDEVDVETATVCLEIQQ

[3] = molecular target: AMP-activated protein kinase, AMPK (Homo sapiens) (UniProt P54646+O43741+P54619+Q9UGJ0+Q9Y478+Q13131+Q9UGI9); test: AMP-dependent Kinase enzyme assay. An in vitro enzyme assay that detects ADP turnover that is directly proportional to AMPK activity. This uses naive AMPK that is activated during the assay with MK-8722; format: functional; settings: 30 µM
[4] = molecular target: Sialic acid-binding Ig-like lectin 9 (Homo sapiens) (UniProt Q9Y336); test: Hs-Siglec9 ALPHAscreen SOP 20170721; settings: 10 µM
Trypanosoma cruzi = test: Trypanosoma cruzi phosphomannomutase and mannose-1-phosphate guanylyltransferase assay; format: functional; settings: 10 µM
[5] = molecular target: T2, Arginase-2, mitochondrial (Homo sapiens) (UniProt P78540); test: in vitro enzyme assay to detect the production of urea directly proportional to the activity of Arginase II; format: functional; settings: 33.3 µM; further: in the data most compounds retested in dose-response had high values
T2 sequence (whole entry): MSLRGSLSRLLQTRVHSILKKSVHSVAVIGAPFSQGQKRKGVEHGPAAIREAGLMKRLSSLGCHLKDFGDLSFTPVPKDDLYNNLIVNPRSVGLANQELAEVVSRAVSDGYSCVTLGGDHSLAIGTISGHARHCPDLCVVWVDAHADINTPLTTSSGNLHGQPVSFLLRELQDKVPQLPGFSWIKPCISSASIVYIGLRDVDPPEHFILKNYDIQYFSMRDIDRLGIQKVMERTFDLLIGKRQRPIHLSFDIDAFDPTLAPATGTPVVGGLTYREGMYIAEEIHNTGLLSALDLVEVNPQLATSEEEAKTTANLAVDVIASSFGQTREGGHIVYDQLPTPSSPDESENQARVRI

[6] = molecular target: T3, Proteasome subunit beta (Trypanosoma cruzi) (UniProt O96673); test: Trypanosoma cruzi proteasome chymotrypsin-like activity (TcProtChymo) assay.; further: in the data most compounds retested in dose-response had high values; format: functional; settings: 9.37 µM
T3 sequence (whole entry): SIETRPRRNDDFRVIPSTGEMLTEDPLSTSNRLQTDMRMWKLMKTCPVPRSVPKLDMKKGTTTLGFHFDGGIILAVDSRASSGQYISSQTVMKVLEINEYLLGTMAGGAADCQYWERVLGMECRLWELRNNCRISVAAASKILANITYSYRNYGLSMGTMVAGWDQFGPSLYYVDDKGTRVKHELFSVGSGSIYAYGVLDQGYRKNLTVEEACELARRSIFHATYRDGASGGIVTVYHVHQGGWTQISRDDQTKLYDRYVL

Homo sapiens = organism: Homo sapiens; test: To identify inhibition of the IFN signalling (Jak-Stat) pathway via expression of an eGFP reporter gene under the control of an IFN-stimulated response element (ISRE) containing MxA promoter.; format: functional; settings: 30 µM
[7] = molecular target: T4, Tyrosyl-tRNA synthetase, putative (Trypanosoma cruzi (strain CL Brener)) (UniProt Q4DSP6); test: Trypanosoma cruzi tyrosyl tRNA synthetase (TcYRS) _High Tyrosine SOP; format: functional; settings: 30 µM; further: in the data most compounds retested in dose-response had high values
T4 sequence (whole entry): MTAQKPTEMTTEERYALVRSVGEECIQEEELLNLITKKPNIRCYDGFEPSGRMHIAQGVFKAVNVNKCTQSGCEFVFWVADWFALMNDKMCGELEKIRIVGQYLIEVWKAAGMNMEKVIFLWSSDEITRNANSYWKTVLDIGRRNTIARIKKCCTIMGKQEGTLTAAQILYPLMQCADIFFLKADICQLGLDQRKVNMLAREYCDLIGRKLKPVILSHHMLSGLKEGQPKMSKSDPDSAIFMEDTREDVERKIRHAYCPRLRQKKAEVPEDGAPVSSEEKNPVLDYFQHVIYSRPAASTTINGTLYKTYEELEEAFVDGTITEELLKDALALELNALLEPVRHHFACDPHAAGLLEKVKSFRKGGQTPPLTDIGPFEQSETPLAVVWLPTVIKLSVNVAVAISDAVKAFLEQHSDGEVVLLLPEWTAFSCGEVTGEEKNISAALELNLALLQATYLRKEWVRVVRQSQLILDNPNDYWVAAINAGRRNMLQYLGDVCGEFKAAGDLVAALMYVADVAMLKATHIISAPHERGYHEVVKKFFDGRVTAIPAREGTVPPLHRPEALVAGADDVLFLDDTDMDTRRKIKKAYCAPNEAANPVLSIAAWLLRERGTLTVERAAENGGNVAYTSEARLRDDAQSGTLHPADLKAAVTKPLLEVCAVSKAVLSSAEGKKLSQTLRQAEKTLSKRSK

[8] = molecular target: T4, Tyrosyl-tRNA synthetase, putative (Trypanosoma cruzi (strain CL Brener)); test: Trypanosoma cruzi tyrosyl tRNA synthetase (TcYRS) SOP; format: functional; settings: 30 µM
[9] = molecular target: Chromo domain-containing protein 1 (Saccharomyces cerevisiae (strain ATCC 204508 / S288c) (Baker's yeast)) (UniProt P32657); test: ScCHD-1 Enzyme Inhibition Assay; format: functional; settings: 30 µM; further: in the data most compounds retested in dose-response had high values
Chain of Chromo domain-containing protein 1 (Saccharomyces cerevisiae (strain ATCC 204508 / S288c) (Baker's yeast)) (P32657 whole entry, the tested form may be a part): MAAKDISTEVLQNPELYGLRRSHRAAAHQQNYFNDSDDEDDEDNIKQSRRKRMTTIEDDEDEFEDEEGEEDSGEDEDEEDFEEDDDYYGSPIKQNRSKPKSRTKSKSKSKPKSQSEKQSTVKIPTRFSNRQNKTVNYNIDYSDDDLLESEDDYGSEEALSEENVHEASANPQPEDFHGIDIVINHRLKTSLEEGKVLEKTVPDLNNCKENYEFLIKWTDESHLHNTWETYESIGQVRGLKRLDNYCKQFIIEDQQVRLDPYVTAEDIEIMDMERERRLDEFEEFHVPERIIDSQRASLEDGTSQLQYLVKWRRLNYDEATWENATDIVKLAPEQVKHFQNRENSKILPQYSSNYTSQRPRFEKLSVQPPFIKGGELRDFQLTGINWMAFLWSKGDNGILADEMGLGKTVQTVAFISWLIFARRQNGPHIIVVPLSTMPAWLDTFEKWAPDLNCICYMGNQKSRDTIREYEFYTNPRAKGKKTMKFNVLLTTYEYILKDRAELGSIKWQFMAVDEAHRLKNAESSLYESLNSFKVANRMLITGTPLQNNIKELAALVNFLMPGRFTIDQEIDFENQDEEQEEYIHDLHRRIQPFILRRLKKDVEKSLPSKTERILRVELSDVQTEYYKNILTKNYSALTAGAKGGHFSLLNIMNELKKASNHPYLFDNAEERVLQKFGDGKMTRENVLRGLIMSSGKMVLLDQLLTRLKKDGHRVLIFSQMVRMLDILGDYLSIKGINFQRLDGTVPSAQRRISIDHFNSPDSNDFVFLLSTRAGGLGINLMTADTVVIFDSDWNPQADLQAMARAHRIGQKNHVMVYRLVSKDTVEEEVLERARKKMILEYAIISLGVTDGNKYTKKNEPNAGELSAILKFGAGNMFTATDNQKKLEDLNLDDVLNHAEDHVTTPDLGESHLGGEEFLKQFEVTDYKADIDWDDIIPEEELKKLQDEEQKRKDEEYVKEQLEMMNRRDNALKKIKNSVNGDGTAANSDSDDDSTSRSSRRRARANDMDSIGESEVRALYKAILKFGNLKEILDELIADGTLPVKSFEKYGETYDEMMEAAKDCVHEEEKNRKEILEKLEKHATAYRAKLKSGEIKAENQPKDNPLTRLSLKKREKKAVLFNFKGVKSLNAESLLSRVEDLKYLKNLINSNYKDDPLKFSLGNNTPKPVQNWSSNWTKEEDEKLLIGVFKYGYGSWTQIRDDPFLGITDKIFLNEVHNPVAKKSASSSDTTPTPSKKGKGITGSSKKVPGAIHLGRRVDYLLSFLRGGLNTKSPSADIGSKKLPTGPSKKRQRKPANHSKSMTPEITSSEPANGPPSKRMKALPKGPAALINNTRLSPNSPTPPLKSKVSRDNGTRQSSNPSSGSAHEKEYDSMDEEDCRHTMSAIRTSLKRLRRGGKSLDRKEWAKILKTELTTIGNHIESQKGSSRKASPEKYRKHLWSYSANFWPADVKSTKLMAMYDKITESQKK

Chain of Sialic acid-binding Ig-like lectin 9 (Homo sapiens) (Q9Y336 whole entry): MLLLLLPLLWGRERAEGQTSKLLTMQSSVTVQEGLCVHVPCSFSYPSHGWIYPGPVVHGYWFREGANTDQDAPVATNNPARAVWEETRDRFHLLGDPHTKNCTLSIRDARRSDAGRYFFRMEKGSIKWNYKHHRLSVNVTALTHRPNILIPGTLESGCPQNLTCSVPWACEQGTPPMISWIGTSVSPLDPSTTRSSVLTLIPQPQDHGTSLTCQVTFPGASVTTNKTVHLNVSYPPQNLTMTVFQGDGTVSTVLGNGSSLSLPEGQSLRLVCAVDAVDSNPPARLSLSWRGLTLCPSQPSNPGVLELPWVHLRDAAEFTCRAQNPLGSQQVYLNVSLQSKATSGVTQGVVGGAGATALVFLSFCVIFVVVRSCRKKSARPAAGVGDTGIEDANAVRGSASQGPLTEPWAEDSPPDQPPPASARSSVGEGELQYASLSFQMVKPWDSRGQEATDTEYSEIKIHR
Chain of Protein translocase subunit SecA (Escherichia coli (strain K12)) (P10408 whole entry): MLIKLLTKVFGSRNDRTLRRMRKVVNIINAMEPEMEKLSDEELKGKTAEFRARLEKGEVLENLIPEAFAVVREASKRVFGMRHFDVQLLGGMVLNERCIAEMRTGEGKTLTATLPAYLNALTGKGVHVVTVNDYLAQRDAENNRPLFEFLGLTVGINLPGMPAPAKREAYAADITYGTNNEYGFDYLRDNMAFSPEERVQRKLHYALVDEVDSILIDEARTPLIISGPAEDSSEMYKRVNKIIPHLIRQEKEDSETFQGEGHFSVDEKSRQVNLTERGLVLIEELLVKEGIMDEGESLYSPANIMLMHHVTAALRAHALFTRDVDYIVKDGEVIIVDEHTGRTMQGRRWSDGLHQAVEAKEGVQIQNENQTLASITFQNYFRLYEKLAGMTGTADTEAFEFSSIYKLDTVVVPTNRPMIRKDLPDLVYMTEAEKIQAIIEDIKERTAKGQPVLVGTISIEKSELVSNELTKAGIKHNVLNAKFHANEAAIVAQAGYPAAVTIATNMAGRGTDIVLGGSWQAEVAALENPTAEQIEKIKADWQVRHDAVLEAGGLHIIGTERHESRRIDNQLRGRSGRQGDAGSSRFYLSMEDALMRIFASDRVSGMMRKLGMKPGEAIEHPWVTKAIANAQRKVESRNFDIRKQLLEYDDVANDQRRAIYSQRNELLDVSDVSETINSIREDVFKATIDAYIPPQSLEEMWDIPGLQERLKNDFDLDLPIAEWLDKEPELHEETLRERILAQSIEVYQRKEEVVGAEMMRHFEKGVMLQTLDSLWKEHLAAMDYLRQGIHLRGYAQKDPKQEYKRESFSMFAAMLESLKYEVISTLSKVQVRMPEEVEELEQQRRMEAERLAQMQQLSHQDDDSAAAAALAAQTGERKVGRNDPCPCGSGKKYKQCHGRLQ

Row | Compound | Percent Effect [1] | Percent Effect [2] | Percent Effect [3] | Percent Effect [4] | Percent Effect (Trypanosoma cruzi) | Percent Effect [5] | Percent Effect [6] | Percent Effect (Homo sapiens) | Percent Effect [7] | Percent Effect [8] | Percent Effect [9]
1 | Fc1cc(CNCc2ccc3c(c2)CCO3)ccc1N1CCOCC1 | -0.571% | -8.11% | -9.24% | -2.02% | 0% | -2.86% | 6.38% | 2.17% | -2.65% | 0% | -3.66%
2 | Cc1cc(-c2nnn(CCNS(C)(=O)=O)n2)ccc1F | -6.86% | 5.48% | 0.593% | 2.92% | 3.17% | 0.399% | 4.71% | 17.4% | 9.38% | 18.5% | -2.42%
3 | CCN(c1ccc(C(=O)N2CCCC2)cc1)S(=O)(=O)CC | 2.05% | -1.39% | 3.96% | -5.1% | -0.486% | 1.32% | 2.46% | -27.1% | 1.05% | 0% | 2.93%
4 | O=C(c1cccc(S(=O)(=O)NCCCc2ncc[nH]2)c1)N1CCOCC1 | -1.26% | 5.48% | -0.693% | -4.52% | -7.05% | 4.09% | 13.8% | 5.99% | 2.15% | 7.5% | -3.79%
5 | COCCCC(=O)NS(=O)(=O)c1ccc2c(c1)OCCCO2 | -3.41% | 5.26% | -3.3% | 9.85% | -7.94% | 5.75% | -0.0846% | 0.992% | 0.493% | -1.24% | 4.1%
6 | Cc1nc(C)n(C2CCCN(C(=O)c3ccc(N(C)C)nn3)C2)n1 (configuration not stated) | -1.66% | -5.2% | 4.94% | -6.86% | 7.35% | -0.632% | 6.06% | -42.5% | 2.86% | 0% | -16.9%
7 | Cc1ccn(-c2ccc(C(=O)N3CCCC(n4ccnc4)C3)cc2)n1 (configuration not stated) | 1.74% | -2.53% | 4.22% | -1.83% | 1.6% | 2.66% | -2.21% | 1.73% | 4.43% | -3.8% | -1.63%
8 | COc1c(CNC2CCCc3ccccc32)c(C(C)C)nn1C (configuration not stated) | -5.37% | 21.6% | -16.6% | 17.5% | 7.71% | -5.73% | 3.59% | 6.78% | 4.95% | 18.3% | -4.82%
9 | O=C(c1cccc2c1OCO2)N1CCCC1Cn1cccn1 (configuration not stated) | -4.17% | -2.6% | 1.97% | 4.11% | -1.47% | -1.9% | 6.55% | 14.8% | 3.81% | 9.41% | -8.43%
10 | O=C(c1ccc2c(c1)OCO2)N1CCC[C@]2(C[C@H](OCC3CC3)CO2)C1 | -3.85% | 13.3% | 10.8% | -11.4% | 0.197% | 2.56% | 5.37% | 6.01% | 8.51% | 14.1% | -8.25%
11 | CN(C)C(=O)N1CCN(CCn2nc3ccccn3c2=O)CC1 | 0.243% | 7.89% | 0.915% | -3.62% | -6.13% | 0% | 20.8% | 3.27% | 6.38% | 5.2% | -5.93%
12 | CCOc1ccc(S(=O)(=O)NCc2cccnc2N(C)C)cc1 | -2.65% | 27.9% | -9.37% | -4.06% | 7.08% | -5.7% | 7.29% | 58.7% | 7.39% | 26.6% | -5.96%
13 | CCc1ccccc1-n1cc(O)c(C(=O)N2CCCCC2)n1 | -2.01% | -29.7% | 5.9% | -1.13% | -4.36% | 0.185% | 4.85% | 20.6% | -23.8% | -45.1% | 2%
14 | COc1cccc(CC(=O)N2CCc3ncnc(NC(C)C)c3CC2)c1 | -5.16% | -18.9% | 0.899% | -4.76% | -3.42% | -0.319% | 7.38% | 12.2% | 3.24% | 7.69% | 0.23%
15 | O=C(CCn1ccccc1=O)Nc1ccc(F)c(Cl)c1 | -5.08% | 8.11% | -4.38% | 0.784% | -2.44% | 3.72% | 10.7% | -1.47% | 4.3% | 6.17% | -7.68%
16 | Cc1ncsc1CN1C[C@H](C(=O)N2CCCO2)[C@@H]2CCO[C@@H]2C1 | -2.57% | -8.22% | -4.3% | 10.2% | 7.74% | -7.58% | 16.5% | -2.42% | 5.21% | 3.7% | -1.86%
17 | CCS(=O)(=O)CCN1CCCC1c1noc(C2CC2)n1 (configuration not stated) | -0.786% | 20.2% | -7.83% | -3.74% | -4.44% | 0% | 6.63% | 38.5% | -0.493% | -34.2% | -7.2%
18 | CCOCC(O)CN1CCN(C(=O)CC(C)(C)C)CC1 (configuration not stated) | -3.75% | -2.7% | -10.6% | 5.4% | -1.98% | 0.401% | -7.75% | 0.227% | 2.46% | 3.7% | 1.7%
19 | Cc1cc(=O)n(CC(=O)NCCC(C)C)c(-c2cccc(Cl)c2)n1 | -6.74% | 2.6% | 3.52% | 10.7% | 2.85% | -9.65% | 6.49% | 2.45% | 6.45% | 13.6% | 5.24%
20 | CCc1cccc(NS(=O)(=O)c2cc3c(c(C(=O)O)c2)OCCO3)c1 | -5.6% | 1.27% | -5.84% | 0.409% | -1.33% | -0.645% | 20.9% | -2.39% | -7.29% | -7.59% | -30.6%
21 | CCCNC(=O)CN1CCN(Cc2csc(C(C)(C)C)n2)CC1 | -7.74% | 2.53% | -2.27% | 0.111% | -4.63% | -1.14% | -7.62% | 20.3% | 2.46% | -3.8% | -1.83%
22 | Cc1nnc(CN2CCC(N(C)Cc3nnc(C4CC4)n3C)C2)o1 (configuration not stated) | -3.08% | 16.2% | -9.74% | -7.84% | -6.32% | -1.2% | 5.04% | 20.7% | 4.43% | 11.1% | -4.72%
